PubChem BioAssay (Tox21)
Where “and” joins values, the source holds several entries; their conditions need not be identical. Identical values can stand only once. Inconclusive results are not listed. A call without a number means that no potency is given here. The source holds several records for some structures; these can differ, active in one and inactive in another. Calls of active or inactive are those of the source. Unless noted, the call rests on the fitted dose curve.

How the values were obtained:
[1] = target: Thyrotropin receptor (Homo sapiens) (UniProt P16473); assay: qHTS assay to identify small molecule agonists of the thyroid stimulating hormone receptor (TSHR) signaling pathway (AID 1224843); further: nearly all actives have a fitted effect of over 45% in size; further: potency means the concentration at half of the fitted maximal effect
Chain of Thyrotropin receptor (Homo sapiens) (P16473 whole entry, looked up): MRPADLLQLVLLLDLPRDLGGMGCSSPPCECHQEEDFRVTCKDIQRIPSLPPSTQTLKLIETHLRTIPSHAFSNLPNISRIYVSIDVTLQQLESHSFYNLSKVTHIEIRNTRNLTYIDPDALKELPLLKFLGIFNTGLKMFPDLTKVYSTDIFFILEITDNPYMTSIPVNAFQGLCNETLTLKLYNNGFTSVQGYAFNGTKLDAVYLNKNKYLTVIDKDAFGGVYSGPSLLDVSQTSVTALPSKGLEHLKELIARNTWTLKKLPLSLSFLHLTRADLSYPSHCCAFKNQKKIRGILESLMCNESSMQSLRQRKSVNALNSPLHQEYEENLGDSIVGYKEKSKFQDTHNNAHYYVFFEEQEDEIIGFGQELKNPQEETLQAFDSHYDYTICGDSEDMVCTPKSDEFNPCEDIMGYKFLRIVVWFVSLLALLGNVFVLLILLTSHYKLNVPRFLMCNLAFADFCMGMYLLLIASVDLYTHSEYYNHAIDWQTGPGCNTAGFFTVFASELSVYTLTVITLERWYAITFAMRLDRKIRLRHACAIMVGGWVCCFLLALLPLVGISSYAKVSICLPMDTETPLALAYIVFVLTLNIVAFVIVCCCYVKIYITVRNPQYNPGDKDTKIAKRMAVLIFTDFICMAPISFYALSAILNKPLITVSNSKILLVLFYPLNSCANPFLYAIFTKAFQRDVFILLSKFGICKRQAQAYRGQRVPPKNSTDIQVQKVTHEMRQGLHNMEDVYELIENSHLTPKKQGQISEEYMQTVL
Procedure, shortened: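 Screening of the Tox21 10K collection used HEK293 cells engineered with TSHR at 800 cells per well. After a 30-min room-temperature compound exposure, HTRF cAMP reagents were added and fluorescence recorded 1 h later.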

[2] = qHTS assay to identify small molecule agonists of the hypoxia (HIF-1) signaling pathway - cell viability counter screen (AID 1224844); further: nearly all actives have a fitted effect of over 50% in size; further: potency means the concentration at half of the fitted maximal effect
Procedure, shortened: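 HRE-bla ME-180 cells, 2,000/well in 0.5% dialyzed FBS medium, treated 17 h at 37C with compounds. Viability read in the same wells as the bla reporter, by CellTiter-Glo luminescence after 30 min at room temperature.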

[3] = qHTS assay to identify small molecule agonists of H2AX (AID 1224845; active means well fitted activation curve with a large enough effect in the signal ratio in the repeat runs, not every such curve was filed as active; the % refers to the signal ratio; further: potency means the concentration at half of the fitted maximal effect)
Procedure, shortened: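 Phospho-H2AX Ser139 measured by HTRF (ex 320 nm; em 665 and 620 nm) after 24 hr antibody incubation. Compounds, 15 concentrations, 0.76% DMSO, were applied to CHO-K1 cells for 3hr at 37C before lysis.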

[4] = qHTS assay to identify small molecule agonists of the hypoxia (HIF-1) signaling pathway (AID 1224846; active means well fitted activation curve with a large enough effect in the signal ratio in the repeat runs, not every such curve was filed as active; the % refers to the signal ratio)
Procedure, shortened: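 HRE-bla ME-180 beta-lactamase reporter cells in medium with 0.5% dialyzed FBS, pre-incubated 5 h then exposed to compounds 17 h at 37C, 5% CO2; reporter induction read with CCF4-AM FRET substrate.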

[5] = qHTS assay to identify small molecule antagonists of the estrogen related receptor (ERR) signaling pathway from Tox21 library (AID 1224848; active means well fitted curve in the direction sought with a large enough effect in the repeat runs; an effect the other way counts as inactive or inconclusive; further: nearly all actives have a fitted effect of over 50% in size; further: potency means the concentration at half of the fitted maximal effect)
Procedure, shortened: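 Antagonist-mode screen of the Tox21 10K library in an NTP-provided ERR reporter cell line; 18 h compound exposure at 37 C, luminescence measured with ONE-Glo.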

[6] = qHTS assay to identify small molecule agonists of the estrogen related receptor (ERR) signaling pathway from Tox21 library (AID 1224849); conditions: ERR reporter cell line, ONE-Glo luciferase, 18 h; further: nearly all actives have a fitted effect of over 15% in size
Procedure, shortened: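 ERR reporter cells (NTP line) pre-incubated 6 hours at 37 C, then exposed to compounds for 18 hours at 37 C. ONE-Glo luciferase luminescence was read after 30 minutes at room temperature.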

[7] = qHTS RealTime-Glo MT Cell Viability Assay in HepG2 cells - 24 hour (AID 1224867; active means well fitted curve in the direction sought with a large enough effect in the repeat runs; an effect the other way counts as inactive or inconclusive; further: nearly all actives have a fitted effect of over 50% in size)
Procedure, shortened: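 Cell number in HepG2 cultures estimated from NanoLuc luminescence generated by metabolic reduction of a prosubstrate by living cells. The homogeneous, nonlytic format allowed repeated reads at 0, 8, 16, 24, 32 and 40 h of compound exposure.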

[8] = qHTS assay to identify small molecule agonists of H2AX - cell viability counter screen (AID 1224847); further: nearly all actives have a fitted effect of over 30% in size; further: potency means the concentration at half of the fitted maximal effect
Procedure, shortened: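 For this counter screen, overnight-attached CHO-K1 cells received test compounds (15 concentrations, 0.76% DMSO final); 3 hr later at 37C, CellTiter-Glo reagent was added and luminescence recorded after 30 min at room temperature.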

[9] = qHTS RealTime-Glo MT Cell Viability Assay in HEK293 cells - 32 hour (AID 1224868; active means well fitted curve in the direction sought with a large enough effect in the repeat runs; an effect the other way counts as inactive or inconclusive; further: nearly all actives have a fitted effect of over 50% in size; further: potency means the concentration at half of the fitted maximal effect)
Procedure, shortened: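 Homogeneous bioluminescent viability format in HEK293 cells (600 cells/well). Following 5 h at 37 C/5% CO2, 23 nL compound was pintooled; the signal was measured repeatedly during 40 h incubation.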

[10] = A CellTox Green Cytotoxicity Assay to monitor cytotoxicity in HEK293 cells - 0 hour (AID 1224869; active means well fitted curve in the direction sought with a large enough effect in the repeat runs; an effect the other way counts as inactive or inconclusive; further: nearly all actives have a fitted effect of over 50% in size)
Procedure, shortened: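 HEK293 cells, 600/well, were preincubated 5 hours and then exposed to compounds at 37 C for up to 40 hours. A cell-impermeant cyanine dye staining dead-cell DNA was read by fluorescence at 0, 8, 16, 24, 32 and 40 h time points.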

| Structure (SMILES) | Potency [1] | Potency [2] | Potency [3] | outcome [4] | Potency [5] | activity change, positive = activation ([6]; at 92.4 µM (top of the series)) | Potency [7] | Potency [8] | Potency [9] | Potency [10] | activity change, positive = activation ([6]; at 42.5 µM (top of the series)) |
| --- | --- | --- | --- | --- | --- | --- | --- | --- | --- | --- | --- |
| O=[N+]([O-])c1ccc(O)c([N+](=O)[O-])c1 | inactive | inactive | inactive | inactive | 21.8 µM (active) and 21.7 µM (active) | -36.7% (inactive) and -43.4% (inactive) | inactive | – | – | – | – |
| NNC(N)=S | inactive | inactive | 105 µM (active) and inactive | inactive | 16 µM (active) and 61.1 µM (active) | -76.7% (inactive) and -56.6% (inactive) | inactive | inactive | inactive | inactive | – |
| COC(=O)c1sccc1S(=O)(=O)NC(=O)Nc1nc(C)nc(OC)n1 | inactive | inactive | inactive | inactive | – | – | inactive | inactive | inactive | inactive | – |
| Nc1ccc(-c2ccccc2)cc1 | inactive | 28.3 µM (active) and inactive | inactive | inactive | – | – | inactive | inactive | – | – | – |
| CCCCCCCCCCCOC(=O)c1ccccc1C(=O)OCCCCCCCCCCC | inactive | inactive | inactive | inactive | – | – | inactive | inactive | inactive | – | – |
| Cc1ccccc1[N+](=O)[O-] | inactive | inactive | inactive | inactive | – | – | inactive | inactive | – | – | – |
| O=C(NC(=O)c1c(F)cccc1F)Nc1ccc(Cl)cc1 | inactive | inactive | inactive | inactive | – | – | inactive | inactive | – | inactive | – |
| CCCCCCCCOC(=O)c1ccccc1C(=O)OCCCCCCCC | inactive | inactive | inactive | inactive | – | – | inactive | inactive | inactive | inactive | – |
| CCC(=O)O[C@H]1CC[C@H]2[C@@H]3CCC4=CC(=O)CC[C@]4(C)[C@H]3CC[C@]12C | inactive | 54.9 µM (active) and inactive | inactive | inactive | – | – | inactive | 101 µM (active) and inactive | 19.5 µM (active) and 23.9 µM (active) | inactive | – |
| c1ccc(-c2cccc(-c3ccccc3)c2)cc1 | inactive | inactive | inactive | inactive | – | – | inactive | inactive | – | inactive | – |
| NC(=S)Nc1ccccc1 | inactive | inactive | inactive | inactive | – | – | inactive | inactive | 5.59 µM (active) and inactive | – | – |
| CCCCN(CC)c1c([N+](=O)[O-])cc(C(F)(F)F)cc1[N+](=O)[O-] | 8.77 µM (active) and 12.2 µM (active) | inactive | inactive | inactive | inactive | -0.494% (inactive) and 5.99% (inactive) | inactive | inactive | inactive | inactive | – |
| CCC(C)c1cc([N+](=O)[O-])cc([N+](=O)[O-])c1O (stereo not drawn) | inactive | inactive | inactive | inactive | inactive and 13.7 µM (active) | -0.756% (inactive) and -61% (inactive) | inactive | inactive and 28.4 µM (active) | – | – | – |
| CCC(CC)Nc1c([N+](=O)[O-])cc(C)c(C)c1[N+](=O)[O-] | inactive | inactive | inactive | inactive | inactive | -5.44% (inactive) and 8% (inactive) | inactive | inactive | – | – | – |
| CC1(C)C(C=C(Cl)Cl)C1C(=O)OC(C#N)c1cccc(Oc2ccccc2)c1 (stereo not drawn) | inactive | inactive | inactive | inactive | – | – | inactive | inactive | inactive | inactive | – |
| CCOP(=S)(OCC)O/N=C(\C#N)c1ccccc1 | inactive | inactive | inactive | inactive | inactive | 4.34% (inactive) | inactive | inactive | – | inactive | 3.78% (inactive) |
| C=CCc1ccc(OC)cc1 | inactive | inactive | inactive | inactive | – | – | inactive | inactive | – | – | – |
| Cc1cccc(N)c1N | inactive | inactive | inactive | inactive | inactive | 5.31% (inactive) and 103% (active) | inactive | inactive | – | – | – |

| Structure (SMILES) | Potency [1] | Potency [2] | Potency [3] | outcome [4] | Potency [5] | activity change, positive = activation ([6]; at 92.4 µM (top of the series)) | Potency [7] | Potency [8] | Potency [9] | Potency [10] | activity change, positive = activation ([6]; at 42.5 µM (top of the series)) |
| --- | --- | --- | --- | --- | --- | --- | --- | --- | --- | --- | --- |
| COP(=S)(OC)Oc1cc(Cl)c(Cl)cc1Cl | inactive | inactive | inactive | inactive | – | – | inactive | inactive | inactive | inactive | – |
| CC(C)NC(C)C | inactive | inactive | inactive | inactive | – | – | inactive | inactive | inactive | inactive | – |
| Nc1ccc(Cl)c(Cl)c1 | inactive | inactive | inactive | inactive | 21.7 µM (active) | -24.9% (inactive) and -36.3% (inactive) | inactive | inactive | inactive | inactive | – |
| NCc1cccnc1 | inactive | inactive | inactive | inactive | inactive | 4.26% (inactive) | inactive | inactive | inactive | inactive | 0.61% (inactive) |
| COc1ccc(C(CN(C)C)C2(O)CCCCC2)cc1 (stereo not drawn) | inactive | inactive | inactive | inactive | – | – | inactive | inactive | inactive | – | – |
| CCCCCc1cc(O)cc(O)c1 | inactive | inactive | inactive | inactive | – | – | – | 113 µM (active) | – | – | – |
| S=C1NCCN1 | 1.69 µM (active) and inactive | inactive | inactive | inactive | – | – | inactive | inactive | inactive | inactive | – |
| CC(C)C(=O)OCC(C)(C)C(OC(=O)C(C)C)C(C)C (stereo not drawn) | inactive | inactive | inactive | inactive | inactive | 5% (inactive) and 0.884% (inactive) | inactive | inactive | – | – | – |
| CCCCN(CCCC)N=O | inactive | inactive | inactive | inactive | – | – | inactive | inactive | – | – | – |
| C=CCc1ccc2c(c1)OCO2 | inactive | inactive | inactive | inactive | – | – | inactive | inactive | inactive | – | – |
| CC(C)c1ccc(CO)cc1 | inactive | inactive | inactive | inactive | inactive | 2.78% (inactive) and -0.788% (inactive) | inactive | inactive | – | inactive | – |
| Cc1ccc2c(c1N)C(=O)c1ccccc1C2=O | inactive | inactive | inactive | inactive | inactive | 82.1% (active) and 70.5% (active) | inactive | inactive | 8.62 µM (active) and 7.76 µM (active) | inactive | – |
| c1ccc(NNc2ccccc2)cc1 | inactive | inactive | inactive | inactive | inactive | 2.54% (inactive) and 6.77% (inactive) | inactive | inactive | inactive | inactive | – |
| CC(O)CCO (stereo not drawn) | inactive | inactive | inactive | inactive | – | – | inactive | inactive | – | inactive | – |
| CN(C)C(=O)Nc1ccc(Cl)cc1 | inactive | inactive | inactive | inactive | – | – | inactive | inactive | – | inactive | – |
| CC(C)N(C(=O)SCC(Cl)=C(Cl)Cl)C(C)C | 30.2 µM (active) and 15.4 µM (active) | inactive | inactive | inactive | – | – | inactive | inactive | – | inactive | – |
| C=CCN(CC=C)C(=O)C(Cl)Cl | inactive | inactive | inactive | inactive | – | – | inactive | inactive | – | – | – |
